Sampled rows, rich in hits. Any-hit rate of the full collection: about 1.2%.
JMJD2C inh = human JMJD2C demethylase inhibition; Q9H3R0; GST-JMJD2C(1-420) H3K9me3 demethylation, DELFIA europium; inhibition, % at 2.35 µM; 330,000 compounds, 0.069% hits; AID 2099;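 active = more than half of a compound's replicate wells show inhibition beyond 50%, single wells judged on their own value; inconclusive = some, but no more than half, of replicates pass 50% inhibition; inactive = no replicate passes 50% inhibition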;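 also: signal counts dimethyl H3K9 product captured on neutravidin plate; 0% = median of DMSO wells and 100% = 0.3 times that DMSO median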
pCIP destab = compounds decreasing mouse p/CIP protein stability; F442A p/CIP-EGFP cells, EGFP fluorescence, 16 h; decrease of EGFP signal, % at 10 µM; 290,000 compounds, 0.01% hits; AID 1984;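 active = EGFP signal decrease of at least 30% at 10 µM or well 3 SD below plate mean, unless failing retest; inactive = the rest, including hits failing retest or dose response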
GPR7 antag = blocks human GPR7 receptor signaling. P48145. GPR7-expressing cells, fluorescence antagonist assay. inhibition, % at 4.4 µM. 290,000 compounds, 1.1% hits. AID 1861; in the data active = inhibition above about 16%, passing the limit was not always enough;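 also: cells stimulated with the agonist NPW; 0% = agonist with vehicle and 100% = vehicle without agonist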
VLA-4 inh = inhibition in a human VLA-4 binding assay; P13612; AID 2557; VLA-4 expressing cells, ligand binding flow cytometry; 330,000 compounds, 0.2% hits; inhibition, % (about 7 µM as worked out from the volumes in the protocol); in the data active = inhibition above about 50%
* = called active by the depositor; i = inactive; ? = inconclusive; / = no result shown.

SMILES	JMJD2C inh	pCIP destab	GPR7 antag	VLA-4 inh
O=C(NC1CCOCC1)C1CCC(=O)N(CCc2cccc(F)c2)C1 (stereo not drawn)	-1	17	0	1
O=C(O)CSCC(=O)Nc1ccc(S(=O)(=O)N2CCCCC2)cc1	-9	7	-11	19
Oc1ccc(O)c(Cc2nc3ccccc3s2)c1	9	-6	33*	-1
CCc1ccccc1NC(=O)CNC(=O)CSC(=S)N1CCCC1	-4	/	/	8
O=C(Cn1c(C(=O)N2CCN(C3CCCCC3)CC2)cc2sccc21)c1ccccc1	28	-1	20*	0
O=C(CCC(=O)N1CCSc2ccccc21)NC1CCCCC1	-3	-8	4	-19
O=C(CN1CCN(S(=O)(=O)c2ccc(Br)cc2)CC1)Nc1ccc2c(c1)OCO2	-1	-4	31*	11
COc1cc(C(C(=O)NC2CCCCC2)N(Cc2cccs2)C(=O)Cc2c[nH]c3ccccc23)cc(OC)c1OC (stereo not drawn)	52*	-18	-11	10
CCCCC(=O)Nc1ccc(C(=O)c2ccccc2)cc1	-2	-3	20*	7
Cc1ccc(C)c(N(C(=O)c2csnn2)C(C(=O)NC2CCCC2)c2cccnc2)c1 (stereo not drawn)	71*	-10	-11	5
CC(C)Cn1c(N)c(C(=O)COC(=O)CC23CC4CC(CC(C4)C2)C3)c(=O)n(C)c1=O	8	-26	21*	13
CCOC(=O)C1CCCN(c2c(N3CCc4ccccc4C3)c(=O)c2=O)C1 (stereo not drawn)	/	-2	22*	/
O=C(CN1CCCCCC1)Nc1ccc(F)c(F)c1	5	-4	-1	4
COCCNc1ncnc2c1cnn2-c1ccc(Cl)cc1	-1	0	20*	-3
CCOC(=O)c1cc(-c2ccc(OC)cc2)nc2c1c(C)nn2CCC#N	9	-10	19*	1
CC(=O)n1cc(N(C(=O)CCl)c2ccc([N+](=O)[O-])cc2)c2ccccc21	10	12	21*	7
Cc1ccc(Cl)cc1NC(C#N)c1ccccc1 (stereo not drawn)	9	-12	-20	11
Cc1noc(C)c1CSCC(=O)Oc1ccc(N(C)S(=O)(=O)c2ccc(Cl)cc2)cc1	-3	/	/	4
O=c1c(O)c(-c2cccs2)oc2ccc(Cl)cc12	-3	-490	24*	-9
Cc1cccc(N2C(=O)CC(Sc3nnc(C)s3)C2=O)c1 (stereo not drawn)	3	-8	-10	12
COc1ccccc1CNC(=O)c1cc(-c2ccccc2)nn1CC1CC(c2cccnc2)=NO1 (stereo not drawn)	57*	/	/	15
COC(=O)CC1C(=O)NCCN1C(=O)CSc1nc2ccccc2c(=O)n1CC(C)C (stereo not drawn)	-1	-8	-14	9
CCn1c(=N)n(CC(=O)c2ccc(Br)s2)c2ccccc21	6	8	20*	8
C#CCOCCOCCOCCNc1nc(N2CCOCC2)nc(N2CCN(C(=O)[C@H](Cc3cc4ccccc4[nH]3)n3cc([C@@H](N)CC(C)C)nn3)CC2)n1	33	-14	-18	/
Cc1cc(Br)ccc1NC(=O)CNC(=O)Cn1ncc(Cl)c(Cl)c1=O	/	4	-9	50*
SMILES	JMJD2C inh	pCIP destab	GPR7 antag	VLA-4 inh
CC(C)(C)n1nnnc1C(c1ccccn1)N(Cc1ccccc1)Cc1ccc(Cl)cc1 (stereo not drawn)	-28	-11	-1	2
Cc1ccccc1NC(=O)C1CCN(S(=O)(=O)c2ccc3c(c2)NC(=O)C(C)S3)CC1 (stereo not drawn)	-12	-4	-5	-9
CN1CCN(S(=O)(=O)c2ccc(NC(=O)c3ccc(Br)s3)cc2)CC1	-11	0	18*	5
CCOC(=O)C1(Cc2ccccc2C(F)(F)F)CCN(CC2CC2)CC1	6	-16	14	5
CC(C)(C)[C@@H]1C=C(C(=O)O)O[C@H](OCCCCO)C1	-6	/	/	/
COc1ccc(C(=O)C(CN2CCOCC2)c2ccccc2)cc1F (stereo not drawn)	1	0	35*	/
O=C1C2C3C=CC(C3)C2C(=O)N1c1ccncc1 (stereo not drawn)	0	-9	-15	-7
NC(=O)NC(=O)CSc1nnc(-c2ccco2)n1Cc1ccccc1	50*	-9	-9	-17
Cc1cccc(CN2CCC(Oc3ccc(C(=O)N4CCCC4)cc3)CC2)n1	66*	6	-2	-7
N#Cc1cccc2cnccc12	13	-6	19*	2
Cc1ccc(C)c(S(=O)(=O)Nc2cc3c4c(c2)CCC(=O)N4CCC3)c1	5	/	/	5
O=C(COC(=O)c1cccc(Br)c1)NCC1CCCO1 (stereo not drawn)	1	/	/	13
